Results as given in paper PMC5540273 (PLoS ONE, 2017).

Experiments:
Settings in all cases: concentration: 1 μM, replicates: in singlicate; n = 1
TESK1 = test system: TESK1
TGFBR1 = test system: TGFBR1
TGFBR2 = test system: TGFBR2
TIE1 = test system: TIE1
TIE2 = test system: T1, TIE2
T1 construct: gene TEK

TLK1 = test system: TLK1
TLK2 = test system: TLK2
TNIK = test system: TNIK
TNK1 = test system: TNK1
TNK2 = test system: TNK2
TNNI3K = test system: TNNI3K
TRKA = test system: T2, TRKA
T2 construct: gene NTRK1

TRKB = test system: TRKB
TRKC = test system: T3, TRKC
T3 construct: gene NTRK3

TRPM6 = test system: TRPM6
TSSK1B = test system: TSSK1B
TSSK3 = test system: TSSK3
TTK = test system: TTK
TXK = test system: TXK
[1] = test system: TYK2(JH1domain-catalytic)
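Also: KINOMEscan kinase panel screen.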

SMILES | %Inh (TESK1) [%] | %Inh (TGFBR1) [%] | %Inh (TGFBR2) [%] | %Inh (TIE1) [%] | %Inh (TIE2) [%] | %Inh (TLK1) [%] | %Inh (TLK2) [%] | %Inh (TNIK) [%] | %Inh (TNK1) [%] | %Inh (TNK2) [%] | %Inh (TNNI3K) [%] | %Inh (TRKA) [%] | %Inh (TRKB) [%] | %Inh (TRKC) [%] | %Inh (TRPM6) [%] | %Inh (TSSK1B) [%] | %Inh (TSSK3) [%] | %Inh (TTK) [%] | %Inh (TXK) [%] | %Inh [1] [%]
CCNC(=O)/C=C/c1n[nH]c2cc(Sc3ccccc3C(=O)NC)ccc12 | 10 | 5 | 0 | 59 | 20 | 12 | 0 | 57 | 67 | 27 | 22 | 34 | 0 | 0 | 0 | 19 | 13 | 0 | 0 | 0
O=C(Nc1n[nH]c2nc(-c3cccc(O)c3)ccc12)C1CC1 [SB-711805] | 0 | 4 | 87 | 0 | 21 | 9 | 100 | 65 | 4 | 0 | 0 | 4 | 19 | 24 | 3 | 0 | 0 | 14 | 0 | 18
COc1ccc(NC(=O)c2ccoc2)cc1-c1ccc(C(=O)NCC2CC2)cc1 [GW810437] | 6 | 37 | 0 | 0 | 5 | 2 | 12 | 21 | 16 | 0 | 1 | 15 | 26 | 21 | 0 | 0 | 32 | 0 | 0 | 61
Fc1cc(Cl)ccc1Nc1ccnc2cc(-c3ccc(CN4CCSCC4)o3)ccc12 [GW560106] | 17 | 0 | 71 | 1 | 6 | 0 | 0 | 47 | 87 | 75 | 10 | 72 | 28 | 0 | 3 | 0 | 14 | 13 | 82 | 19
Cl.N#CCc1ccc(Nc2nccc(Nc3ccc(Oc4ccccc4)cc3)n2)cc1 [GW639905] | 56 | 0 | 8 | 2 | 9 | 0 | 0 | 0 | 59 | 26 | 0 | 0 | 39 | 34 | 29 | 6 | 10 | 11 | 36 | 40
Nc1ncc(-c2ccc3nccc(-c4ccncc4)c3c2)cc1S(=O)(=O)N1CCCCC1 [GSK1693850] | 20 | 0 | 0 | 4 | 0 | 37 | 0 | 10 | 0 | 9 | 1 | 99 | 0 | 0 | 0 | 0 | 7 | 21 | 0 | 4
Cc1cc(-c2ccnc(Nc3cccc(C#N)c3)n2)cc(C)c1O [GSK1440913] | 47 | 0 | 0 | 74 | 0 | 16 | 0 | 68 | 0 | 18 | 25 | 78 | 9 | 39 | 0 | 5 | 7 | 54 | 35 | 60
CCn1cnc2c(NCc3ccccc3)ncnc21 [SKF-96418] | 15 | 25 | 0 | 0 | 0 | 0 | 1 | 0 | 2 | 0 | 0 | 0 | 0 | 11 | 15 | 0 | 0 | 16 | 2 | 0
COc1cc(Nc2nccc(N3CCC(NS(=O)(=O)c4ccc(NC(C)=O)cc4)CC3)n2)cc(OC)c1OC [GSK1379825] | 71 | 61 | 0 | 63 | 63 | 0 | 0 | 22 | 6 | 76 | 40 | 100 | 27 | 15 | 0 | 12 | 25 | 1 | 51 | 75
CC(=O)Nc1cn2nc(Oc3cccc(NC(=O)c4cccc(C(F)(F)F)c4)c3)ccc2n1 | 13 | 9 | 0 | 81 | 65 | 0 | 0 | 38 | 68 | 0 | 97 | 0 | 0 | 0 | 0 | 8 | 0 | 29 | 61 | 0
Fc1cc(Cl)ccc1Nc1ccnc2cc(-c3ccc(CN4CCOCC4)o3)ccc12 [GW560109] | 13 | 0 | 83 | 13 | 8 | 0 | 0 | 53 | 81 | 82 | 7 | 42 | 41 | 35 | 35 | 21 | 3 | 21 | 86 | 18
O=C(O)C(F)(F)F.O=c1[nH]ccc2nc(N[C@@H]3CCNC3)nc(Nc3cc(Cl)cc(Cl)c3)c12 [GSK2188764] | 8 | 25 | 0 | 0 | 0 | 62 | 73 | 96.5 | 41 | 4 | 39 | 100 | 76 | 62 | 37 | 75 | 85 | 87 | 0 | 80
COc1cccc(C2=C(Nc3cccc(O)c3)C(=O)NC2=O)c1 [SB-390771] | 34 | 19 | 0 | 0 | 0 | 29 | 33 | 0 | 0 | 15 | 21 | 0 | 0 | 46 | 4 | 27 | 9 | 10 | 11 | 21
CC(C)(C)c1ccc(C(=O)Nc2cn3cc(-n4ccnc4)ccc3n2)cc1 | 0 | 0 | 0 | 3 | 17 | 4 | 0 | 2 | 0 | 0 | 2 | 0 | 0 | 0 | 0 | 0 | 0 | 1 | 0 | 22
Cc1ccc(NC(=O)c2ccc(Cl)c(Cl)c2)cc1-c1ccc(C(=O)Nc2ccncc2)cc1 [GSK1398460] | 29 | 0 | 0 | 0 | 0 | 8 | 6 | 0 | 29 | 19 | 60 | 0 | 0 | 0 | 14 | 20 | 48 | 15 | 0 | 0
Cn1cc(-c2ccc3c(c2)CCN3C(=O)Cc2cc(F)cc(C(F)(F)F)c2)c2c(N)ncnc21 [GSK2635225] | 26 | 0 | 0 | 87 | 52 | 17 | 5 | 20 | 10 | 2 | 47 | 49 | 49 | 69 | 36 | 0 | 15 | 26 | 0 | 0
COc1cccc(-c2nc(-c3ccccc3)[nH]c2-c2ccncc2)c1 [SB-610250] | 22 | 17 | 5 | 0 | 0 | 0 | 0 | 0 | 0 | 8 | 0 | 0 | 0 | 22 | 10 | 10 | 4 | 16 | 14 | 18
COc1cccc(NC(=O)NCCNc2ccnc(Nc3ccc(F)cc3)n2)c1 [GSK1379879] | 40 | 26 | 0 | 1 | 0 | 0 | 0 | 0 | 0 | 9 | 0 | 0 | 31 | 38 | 21 | 0 | 14 | 0 | 4 | 33
Cc1ccc(-c2ccc3occ(-c4ccc(S(C)=O)cc4)c3c2)nn1 (stereo not shown) | 0 | 0 | 18 | 0 | 15 | 0 | 38 | 0 | 0 | 0 | 0 | 0 | 0 | 11 | 0 | 0 | 0 | 8 | 2 | 1
NCCC(NC(=O)c1cc(Br)c(-c2ccnc3[nH]ccc23)s1)c1ccccc1.O=C(O)C(F)(F)F.O=C(O)C(F)(F)F (stereo not shown) [GSK1307810] | 6 | 3 | 0 | 73 | 0 | 23 | 0 | 52 | 0 | 9 | 2 | 91.4 | 59 | 47 | 0 | 0 | 20 | 25 | 0 | 83
